This passage reports Potency results from PubChem BioAssay (NCATS).

Results filed as inconclusive are left out. Entries that show only a call come without a potency. Calls of active or inactive are those of the source. Calls follow the shape of the dose curve; as a rule, active = well fitted curve in the direction sought with a large enough effect; inconclusive = small, poorly fitted or top-dose-only effect, or another doubt; inactive = no such curve, though single readings can be large; an effect the other way counts as inactive or inconclusive.

Experiment [1] concerns the target Aldehyde dehydrogenase, mitochondrial (Homo sapiens) (UniProt P05091). Kind of experiment: qHTS for Inhibitors of the Aldehyde Dehydrogenase Family (ALDH2) Primary screen (AID 2061308). Also: nearly all actives have a fitted effect of over 55% in size. A general note: In qHTS, concentration-response curves come from the screen itself.
Experiment [2] has as its target Retinaldehyde dehydrogenase 3 (Homo sapiens) (UniProt P47895). Put plainly: qHTS for Inhibitors of the Aldehyde Dehydrogenase Family (ALDH1A3) Primary screen (AID 2061315).

`COc1ccc(NC(=O)c2cnn3c(C)cc(C)nc23)cc1OC`: the Potency result in experiment [1] and in experiment [2] was “inactive” each time.

Turning to `CCOC(=O)c1ccoc1-c1ccc2ncnc(NCc3ccc(C)o3)c2c1`, the Potency entry in experiment [1] and in experiment [2] was “inactive” in each case.

With `CC1=C(C(=O)Nc2ccccc2C)C(c2ccccc2Br)N=C(Nc2nc3ccccc3o2)N1` (stereo not given), the Potency entry in experiment [1] and in experiment [2] was “inactive” each time.

Regarding `CC12CCC3C1C(c1c(cc(O)c(C(=O)c4ccccc4)c1O)O2)C3(C)C` (stereo not given), the Potency entry in experiment [1] and in experiment [2] was “inactive” throughout.

As to `O=C(Nc1ccc2ccccc2c1)Nc1cccc(-c2ccncc2)n1`, the Potency entry in experiment [1] and in experiment [2] was “inactive” in each case.

For `CC(C)C1=CC2=CCC3[C@](C)(CCC[C@@]3(C)C(=O)O)C2CC1O` (stereo not given in full), the Potency entry in experiment [1] and in experiment [2] was “inactive” in each case.

As for `C=CCNc1oc(-c2ccc(-c3ccccc3)cc2)nc1C#N`, the Potency result in experiment [1] and in experiment [2] was “inactive” each time.

In the case of `O=C(CNC(=O)C1CCCC1)OC(C(=O)Nc1cc(C(F)(F)F)ccc1Cl)c1ccccc1` (stereo not given), the Potency entry in experiment [1] and in experiment [2] was “inactive” throughout.

For the compound `Cc1ccc2nc3sc(C(=O)N4CCC(C(N)=O)CC4)cc3cc2c1`, the Potency result in experiment [1] and in experiment [2] was “inactive” throughout.

`NC(=O)C1CCN(c2nc(-c3ccccc3Cl)cs2)CC1`: the Potency entry in experiment [1] and in experiment [2] was “inactive” in each case.

`CC1=CC2/C=C(\C)CCC(O)C(=O)C(O)CC(=O)C23C(=O)NC(CC(C)C)C3C1C` (stereo not given): the Potency result in experiment [1] and in experiment [2] was “inactive” in each case.

For the compound `COc1ccc(OC)c(-c2nnc3n2N=C(c2c(OC)cccc2OC)CS3)c1`, the Potency result in experiment [1] and in experiment [2] was “inactive” each time.

With `COc1ccc([S+](=O)([O-])N2CCCN([S+](=O)([O-])c3ccc(OC)c(NC(C)=O)c3)CC2)cc1NC(C)=O`, the Potency result in experiment [1] and in experiment [2] was “inactive” each time.

Turning to `Cc1ccc(OCCn2c(CCNC(=O)Cc3ccc(F)cc3F)nc3ccccc32)cc1`, the Potency result in experiment [1] and in experiment [2] was “inactive” in each case.

Take `Cc1ccc(C)n1-c1cccc(-c2nn[nH]n2)c1`: the Potency entry in experiment [1] and in experiment [2] was “inactive” each time.

As to `COCCN(CCOC)c1nc(C)nc2c1nc(-c1ccccc1)n2CCN(C)C`, the Potency result in experiment [1] and in experiment [2] was “inactive” in each case.

`O=S(=O)(NCCCNS(=O)(=O)c1c(F)cccc1F)c1ccc2c(c1)OCCO2`: the Potency result in experiment [1] and in experiment [2] was “inactive” in each case.

Turning to `Cc1ccnc(NC(=S)N2CCN(c3cccc(C(F)(F)F)c3)C2)c1`, the Potency entry in experiment [1] and in experiment [2] was “inactive” throughout.

In the case of `O=C(O)c1ccc(CSc2nnc(-c3ccc([S+](=O)([O-])N4CCCC4)cc3)n2-c2ccccc2)cc1`, the Potency result in experiment [1] and in experiment [2] was “inactive” in each case.

Regarding `CCOc1ccc(C(=O)Nc2ccc(-c3nc4ccccc4o3)cc2)cc1[N+](=O)[O-]`, the Potency result in experiment [1] and in experiment [2] was “inactive” each time.

Regarding `O=C(O)c1cccc(S(=O)(=O)N2CCN(S(=O)(=O)c3ccc4c(c3)OCCO4)CC2)c1`, the Potency result in experiment [1] and in experiment [2] was “inactive” throughout.

With `Cc1cnc(-c2ccccc2C(C)C)nc1NCC1CCN(c2cccnc2)CC1`, the Potency result in experiment [1] and in experiment [2] was “inactive” each time.

As for `COCCNc1nc(C)nc2c1nc(-c1ccccc1)n2C1CCN(Cc2ccccc2)C1` (stereo not given), the Potency result in experiment [1] and in experiment [2] was “inactive” in each case.

As to `COc1cc2c(NC3CCN(C(C)C)CC3)nc(N3CCC(F)(F)CC3)nc2cc1OCCCN1CCCC1`, the Potency result in experiment [1] and in experiment [2] was “inactive” in each case.

Take `COc1ccc2nc(-c3cccc(F)c3)sc2c1`: the Potency result in experiment [1] and in experiment [2] was “inactive” in each case.

Turning to `COC1C=C([C@@H]2CC=C3[C@@]4(C)C(CC[C@]32C)[C@@]2(C)C=CC(=O)C(C)(C)C2C[C@H]4OC(C)=O)C(=O)O1` (stereo not given in full), the Potency entry in experiment [1] and in experiment [2] was “inactive” each time.

`CC(C)c1ccccc1-c1nccc(NCc2ccc(-c3ccnc(C(F)(F)F)c3)cc2)n1`: the Potency result in experiment [1] and in experiment [2] was “inactive” in each case.

`CN(C)CC(=O)NC1CCCc2c1cnn2-c1ccc(F)cc1F` (stereo not given): the Potency result in experiment [1] and in experiment [2] was “inactive” throughout.

Take `Cc1ccc(-c2cc(C(=O)Nc3ccc(-c4nn[nH]n4)cc3)c3ccccc3n2)cc1C`: the Potency result in experiment [1] and in experiment [2] was “inactive” throughout.

`NCCCCC(=O)Nc1ccc(Cl)cc1C(=O)c1ccc[nH]1`: the Potency result in experiment [1] and in experiment [2] was “inactive” each time.

As for `N#Cc1cccc(NS(=O)(=O)c2ccc3c(c2)CCC(=O)N3)c1`, the Potency entry in experiment [1] and in experiment [2] was “inactive” throughout.

`COc1ccc(NS(=O)(=O)c2ccc3c(c2)CCC(=O)N3)cc1`: the Potency result in experiment [1] and in experiment [2] was “inactive” each time.

For `CCOC(=O)CCc1cc(F)c(S(=O)(=O)N2CCN(S(=O)(=O)c3ccc4c(c3)OCCO4)CC2)cc1F`, the Potency entry in experiment [1] and in experiment [2] was “inactive” in each case.

For the compound `COc1ccccc1S(=O)(=O)Nc1ccc2c(c1)CN(C)C(=O)N2`, the Potency entry in experiment [1] and in experiment [2] was “inactive” each time.

Regarding `Cc1ccc(OCCn2c(CCNC(=O)C3CCCCCC3)nc3ccccc32)cc1`, the Potency result in experiment [1] and in experiment [2] was “inactive” throughout.

For `COc1ccc(C2c3c(nc(CCCc4ccccc4)[nH]c3=O)Oc3ccc4ccccc4c32)cc1OC` (stereo not given), the Potency result in experiment [1] and in experiment [2] was “inactive” throughout.

`CCn1c(-c2nonc2N)nc2c(C#CC(C)(C)O)ncc(OCC3CCCNC3)c21` (stereo not given): the Potency entry in experiment [1] and in experiment [2] was “inactive” each time.

Take `Cn1ccc2cc(-c3ccc4ncnc(NCc5cccs5)c4c3)ccc21`: the Potency result in experiment [1] and in experiment [2] was “inactive” each time.

In the case of `CCCCc1nnc(-c2cnn(C)c2N)n1CCCn1ccnc1`, the Potency entry in experiment [1] and in experiment [2] was “inactive” each time.

As for `O=C(O)CC(=O)OC[C@H]1O[C@@H](Oc2ccc3c(c2)OC[C@H]2c4cc5c(cc4O[C@@H]32)OCO5)[C@H](O)[C@@H](O)[C@@H]1O`, the Potency result in experiment [1] and in experiment [2] was “inactive” throughout.
